Drawing on PubChem BioAssay (EPA / NIEHS), this text covers AC50 and outcome for 19 molecules.

Values joined by “and” are separate entries in the source; they are usually repeats but may differ in a detail not shown here. Equal values may be shown once. Results filed as inconclusive are left out. More than one record can exist for a structure, and the calls need not agree. Active and inactive are the calls of the source. How the source made its calls, unless noted: active means hit-call score of the fitted dose curve at least 0.9, where 1 is the maximum; inconclusive means response in the unintended direction; inactive means score below 0.9.

Experiment [1] concerns the target Glucocorticoid receptor (Homo sapiens) (UniProt P04150). The experiment is described as follows: NVS_NR_hGR: NovaScreen (NVS) Nuclear Receptor Binding Assay for human Glucocorticoid Receptor (GR) (AID 2283363).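 Further: activity is loss of specific radioligand binding signal relative to DMSO.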 In outline:
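Competitive displacement of a labelled ligand was measured on cell-free receptor preparations after 16 h exposure. Initial testing used 25 uM in duplicate with plate controls; confirmed actives went into concentration series.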

The target in experiment [2] is Nuclear receptor subfamily 1 group I member 2 (Homo sapiens) (UniProt O75469). The experiment is described as follows: NVS_NR_hPXR: NovaScreen (NVS) Nuclear Receptor Binding Assay for human Pregnane X Receptor (PXR) (AID 2283365).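 Further: a drop in FRET signal versus DMSO baseline means the compound binds.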 Summed up:
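Cell-free TR-FRET binding assay with extracted human PXR protein, read 2 h after dosing. Primary screen run in duplicate at 25 uM, actives followed in concentration series; loss of signal fitted against DMSO baseline.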

Experiment [3] concerns the target Estrogen receptor beta (Homo sapiens) (UniProt Q92731). The experiment is described as follows: OT_ER_ERbERb_1440: Odyssey Thera (OT) 24-hour HEK293T Protein-Complementation Assay for Estrogen Receptor-beta/-beta Homodimer (AID 2283380).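 Further: fluorescence gain from ER beta LBD homodimer complementation read by laser scanning cytometry; scored as signal increase over DMSO baseline for both agonists and antagonists.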 Summed up:
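Fluorescence increase, nuclear for agonists or whole-cell for antagonists, relative to DMSO vehicle, quantified by laser scanning cytometer after fixation and Draq5 staining. Readout from 24 h treatment of HEK293T cells carrying complementation-paired ER beta LBD (aa 310-547).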

In experiment [4] the target is Estrogen receptor (Homo sapiens) (UniProt P03372). The experiment is described as follows: OT_ERa_GFPERaERE_0480: Odyssey Thera (OT) 8-hour HeLa Transcription Induction Assay for Estrogen Receptor (AID 2283381; active means hit-call score of the fitted dose curve at least 0.9, where 1 is the maximum; inactive means score below 0.9). Summed up: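 Fluorescent reporter signal, imaged by microscopy and scored with image-analysis algorithms, was taken 8 h after chemical dosing of HeLa cells; activity was fitted upward relative to DMSO.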

Experiment [5] has the same target. The experiment is described as follows: OT_ERa_GFPERaERE_0120: Odyssey Thera (OT) 2-hour HeLa Transcription Induction Assay for Estrogen Receptor (AID 2283382). In outline: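 HeLa, 384-well, 2 h chemical exposure; GFP reporter induction (ERE), fluorescence microscopy; high content image analysis; positive fitting direction vs DMSO.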
The target of experiment [6] is Retinoic acid receptor RXR-alpha (Homo sapiens) (UniProt P19793). The experiment is described as follows: OT_NURR1_NURR1RXRa_0480: Odyssey Thera (OT) 8-hour HEK293T Protein Complementation Assay for Nurr1/retinoid X receptor (RXR) (AID 2283385). In outline: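 8 h compound exposure, HEK293T; Nurr1/RXRα fragment complementation; fluorescence intensity; positive fitting direction vs DMSO baseline.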

Experiment [7] has as its target Bile acid receptor (Homo sapiens) (UniProt Q96RI1). The experiment is described as follows: OT_FXR_FXRSRC1_1440: Odyssey Thera (OT) 24-hour HEK293T Protein-Complementation Assay for Farnesoid X receptor/SRC-1 Co-activator (AID 2283384). Summed up: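 Compounds are applied to human kidney HEK293T cells expressing bait and prey fused to reporter protein fragments; after 24 h, reconstituted reporter fluorescence is measured. Activity is fitted as signal gain over DMSO.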

Experiment [8] deals with human Thyroid Receptor Alpha (TRa), THRA (gene 7067) (UniProt P10827). The experiment is described as follows: NVS_NR_hTRa_Antagonist: NovaScreen (NVS) Nuclear Receptor Binding Assay for human Thyroid Receptor Alpha Antagonism (TRa) (AID 2283362).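 Further: activity is loss of signal relative to DMSO baseline.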 In outline: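 Cell-free AlphaLISA chemiluminescent binding read 1 h after dosing, antagonist mode; signal loss versus DMSO baseline. Primary screen in duplicate at 25 uM, then concentration series for actives.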

Experiment [9] addresses Norway rat Vesicular Monoamine Transporter (VMAT2), neurotransmitter transporter, Slc18a2 (gene 25549) (UniProt Q01827). The experiment is described as follows: NVS_TR_rVMAT2: NovaScreen (NVS) Transporter Assay for Norway rat Vesicular Monoamine Transporter (VMAT2), neurotransmitter transporter (AID 2283376).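 Further: actives lower the bound radioligand signal below the DMSO level.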 Summed up: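 Tissue: rat forebrain extract. Format: competitive radioligand binding, cell-free. Timepoint: 1 h. Readout: filter radiodetection/scintillation. Screen: 25 uM in duplicate, then concentration series for actives. Baseline: DMSO.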

Experiment [10] has as its target Agonist Androgen Response Element (ARE), AR (gene 367) (UniProt P10275). The experiment is described as follows: OT_AR_ARELUC_AG_1440: Odyssey Thera (OT) 24-hour CHO-K1 Luciferase Assay for Agonist Androgen Response Element (ARE) (AID 2283379). In outline: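 Agonist mode, 24 h exposure in CHO-K1 ARE-luciferase cells; values reflect luminescence induction over vehicle.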

Experiment [11] has as its target Peroxisome proliferator-activated receptor gamma (Homo sapiens) (UniProt P37231). The experiment is described as follows: NVS_NR_hPPARg: NovaScreen (NVS) Nuclear Receptor Binding Assay for human Peroxisome Proliferator-activated Receptor gamma (PPARg) (AID 2283370). In outline:
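Cell-free fluorescence polarization binding to human PPARg protein, read 2 h after dosing. Primary screen in duplicate at 25 uM, actives followed in concentration series; loss of signal relative to DMSO scored.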

The target of experiment [12] is human Norepinephrine Transporter (NET), SLC6A2 (gene 6530) (UniProt P23975). The experiment is described as follows: NVS_TR_hNET: NovaScreen (NVS) Transporter Assay for human Norepinephrine Transporter (NET) (AID 2283377).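 Further: cell-free membrane protein extracted from CHO cells expressing human NET.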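 On AC50: displacement of radioligand from human NET seen as loss of scintillation signal.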 Summed up: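 Scintillation counts of filter-retained radioligand served as the readout, taken 1 h post-dosing in a cell-free CHO-derived system. Test chemicals ran first at 25 uM in duplicate; confirmed hits were retested across concentrations.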

Experiment [13] has as its target mouse Estrogen Receptor alpha (Era), Esr1 (gene 13982) (UniProt P19785). The experiment is described as follows: NVS_NR_mERa: NovaScreen (NVS) Nuclear Receptor Binding Assay for mouse Estrogen Receptor alpha (Era) (AID 2283378).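 Further: hit means loss of bound radioligand signal relative to DMSO.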 Summed up:
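Cell-free radioligand competitive displacement binding, read by filter-based scintillation counting 18 h after dosing. Primary screen run in duplicate at 25 uM, actives retested in concentration series; loss of signal versus DMSO.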

Experiment [14] concerns guinea pig Dopamine Transporter (DAT), gene 100714898. The experiment is described as follows: NVS_TR_gDAT: NovaScreen (NVS) Transporter Assay for guinea pig Dopamine Transporter (DAT) (AID 2283369).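 Further: active compounds lower bound radioligand signal relative to DMSO.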 Summed up:
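Guinea pig striatal membranes, cell-free radioligand binding with filter-based scintillation counting, read 2 h after dosing. Loss of signal versus DMSO baseline; single-concentration primary (25 uM) then concentration-response up to 50 uM.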

In experiment [15] the target is human Dopamine Transporter (DAT), SLC6A3 (gene 6531) (UniProt Q01959). The experiment is described as follows: NVS_TR_hDAT: NovaScreen (NVS) Transporter Assay for human Dopamine Transporter (DAT) (AID 2283374).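 Further: activity means loss of bound radioligand signal relative to DMSO.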 Summed up: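 Test chemicals were first screened in duplicate at 25 uM, with actives retested as concentration series. Displacement of a specific radioligand from cell-free human dopamine transporter was measured after 1 h by filtration and scintillation counting.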

The target of experiment [16] is guinea pig Sigma Receptor, Non-selective Binding, SIGMAR1 (gene 100135589) (UniProt Q60492). The experiment is described as follows: NVS_OR_gSIGMA_NonSelective: NovaScreen (NVS) Nuclear Receptor Binding Assay for guinea pig Sigma Receptor, Non-selective Binding (AID 2283367). Summed up: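 gp brain membr., radioligand displacement, 1 h, filtration + scint. counting; DMSO = baseline; 25 uM x2 primary, conc.-response confirm.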

In experiment [17] the target is Bile acid receptor (Homo sapiens) (UniProt Q96RI1). The experiment is described as follows: OT_FXR_FXRSRC1_0480: Odyssey Thera (OT) 8-hour HEK293T Protein-Complementation Assay for Farnesoid X receptor/SRC-1 Co-activator (AID 2283383). Summed up:
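Human kidney HEK293T cells carried FXR/SRC-1 fragment-complementation constructs. Compounds were added and incubated 8 h. Reporter reassembly upon receptor–co-activator interaction was then quantified by fluorescence, with curves fitted in the positive direction relative to DMSO.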

Chain of Estrogen receptor beta (Homo sapiens) (Q92731 whole entry, looked up, the tested form may be a part): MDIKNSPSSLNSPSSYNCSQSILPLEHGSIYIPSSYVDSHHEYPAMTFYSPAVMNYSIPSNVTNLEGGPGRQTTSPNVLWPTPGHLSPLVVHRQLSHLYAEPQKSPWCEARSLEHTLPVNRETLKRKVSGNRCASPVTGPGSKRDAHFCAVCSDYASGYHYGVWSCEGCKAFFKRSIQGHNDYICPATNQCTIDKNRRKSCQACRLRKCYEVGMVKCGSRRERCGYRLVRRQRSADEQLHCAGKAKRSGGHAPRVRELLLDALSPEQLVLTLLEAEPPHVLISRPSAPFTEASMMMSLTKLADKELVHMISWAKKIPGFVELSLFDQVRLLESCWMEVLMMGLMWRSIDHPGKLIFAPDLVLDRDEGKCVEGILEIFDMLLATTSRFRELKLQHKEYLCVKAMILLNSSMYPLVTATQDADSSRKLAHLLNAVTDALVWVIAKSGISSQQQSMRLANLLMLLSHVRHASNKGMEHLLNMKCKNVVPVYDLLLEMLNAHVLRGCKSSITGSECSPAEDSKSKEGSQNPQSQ
Chain of Estrogen receptor (Homo sapiens) (P03372 whole entry, looked up): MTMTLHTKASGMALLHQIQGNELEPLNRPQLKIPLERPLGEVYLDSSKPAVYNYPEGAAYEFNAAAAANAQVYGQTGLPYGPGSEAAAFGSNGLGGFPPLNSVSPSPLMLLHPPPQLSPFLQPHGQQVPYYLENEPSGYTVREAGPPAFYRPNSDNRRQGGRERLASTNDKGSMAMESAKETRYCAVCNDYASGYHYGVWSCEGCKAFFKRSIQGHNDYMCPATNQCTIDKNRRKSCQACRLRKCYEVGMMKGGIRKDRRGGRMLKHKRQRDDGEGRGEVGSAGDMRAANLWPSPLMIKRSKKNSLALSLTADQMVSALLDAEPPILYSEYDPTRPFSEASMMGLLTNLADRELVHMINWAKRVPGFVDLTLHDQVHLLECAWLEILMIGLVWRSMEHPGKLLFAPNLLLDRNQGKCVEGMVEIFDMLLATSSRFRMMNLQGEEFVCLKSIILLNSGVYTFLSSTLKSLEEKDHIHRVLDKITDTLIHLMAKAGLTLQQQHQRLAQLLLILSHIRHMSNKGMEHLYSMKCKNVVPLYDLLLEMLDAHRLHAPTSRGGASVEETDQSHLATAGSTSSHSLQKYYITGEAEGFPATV
Chain of human Norepinephrine Transporter (NET), SLC6A2 (gene 6530) (P23975 whole entry, looked up): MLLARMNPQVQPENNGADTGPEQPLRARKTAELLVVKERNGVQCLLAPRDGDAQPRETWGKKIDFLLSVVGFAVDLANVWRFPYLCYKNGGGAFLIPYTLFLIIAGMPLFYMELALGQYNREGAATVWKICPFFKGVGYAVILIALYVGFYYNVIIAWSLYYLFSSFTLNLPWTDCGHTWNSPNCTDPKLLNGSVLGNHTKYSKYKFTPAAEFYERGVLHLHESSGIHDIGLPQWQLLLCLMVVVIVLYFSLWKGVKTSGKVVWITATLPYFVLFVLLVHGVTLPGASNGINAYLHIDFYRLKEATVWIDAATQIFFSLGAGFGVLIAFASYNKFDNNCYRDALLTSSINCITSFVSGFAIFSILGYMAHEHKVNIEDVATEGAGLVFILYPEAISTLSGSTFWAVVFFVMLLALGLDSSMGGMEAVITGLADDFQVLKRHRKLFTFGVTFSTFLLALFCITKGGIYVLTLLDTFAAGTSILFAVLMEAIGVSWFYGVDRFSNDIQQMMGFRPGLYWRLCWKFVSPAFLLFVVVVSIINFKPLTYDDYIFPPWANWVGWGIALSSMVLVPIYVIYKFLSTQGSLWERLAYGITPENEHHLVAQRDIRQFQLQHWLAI
Chain of Glucocorticoid receptor (Homo sapiens) (P04150 whole entry, looked up): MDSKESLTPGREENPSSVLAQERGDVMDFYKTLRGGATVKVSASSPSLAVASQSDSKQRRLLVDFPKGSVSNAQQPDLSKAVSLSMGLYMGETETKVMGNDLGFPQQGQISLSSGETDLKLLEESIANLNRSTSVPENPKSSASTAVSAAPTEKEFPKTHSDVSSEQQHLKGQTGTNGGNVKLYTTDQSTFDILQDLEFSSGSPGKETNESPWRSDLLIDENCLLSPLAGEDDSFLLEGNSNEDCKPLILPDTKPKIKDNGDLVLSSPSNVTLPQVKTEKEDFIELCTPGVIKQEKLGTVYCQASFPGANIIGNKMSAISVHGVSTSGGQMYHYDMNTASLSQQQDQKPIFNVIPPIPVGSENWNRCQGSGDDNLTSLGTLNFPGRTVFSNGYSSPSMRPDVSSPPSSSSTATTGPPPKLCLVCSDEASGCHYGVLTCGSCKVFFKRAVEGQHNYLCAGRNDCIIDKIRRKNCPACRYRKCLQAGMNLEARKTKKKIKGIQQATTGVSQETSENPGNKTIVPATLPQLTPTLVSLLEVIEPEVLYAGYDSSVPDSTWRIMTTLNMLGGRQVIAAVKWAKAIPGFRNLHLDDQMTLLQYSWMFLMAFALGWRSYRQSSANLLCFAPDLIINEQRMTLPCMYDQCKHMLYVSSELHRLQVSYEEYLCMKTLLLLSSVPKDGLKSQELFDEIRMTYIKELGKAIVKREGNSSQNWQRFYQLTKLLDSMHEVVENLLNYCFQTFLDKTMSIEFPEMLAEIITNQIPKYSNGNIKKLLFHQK
Chain of Retinoic acid receptor RXR-alpha (Homo sapiens) (P19793 whole entry, looked up, the tested form may be a part): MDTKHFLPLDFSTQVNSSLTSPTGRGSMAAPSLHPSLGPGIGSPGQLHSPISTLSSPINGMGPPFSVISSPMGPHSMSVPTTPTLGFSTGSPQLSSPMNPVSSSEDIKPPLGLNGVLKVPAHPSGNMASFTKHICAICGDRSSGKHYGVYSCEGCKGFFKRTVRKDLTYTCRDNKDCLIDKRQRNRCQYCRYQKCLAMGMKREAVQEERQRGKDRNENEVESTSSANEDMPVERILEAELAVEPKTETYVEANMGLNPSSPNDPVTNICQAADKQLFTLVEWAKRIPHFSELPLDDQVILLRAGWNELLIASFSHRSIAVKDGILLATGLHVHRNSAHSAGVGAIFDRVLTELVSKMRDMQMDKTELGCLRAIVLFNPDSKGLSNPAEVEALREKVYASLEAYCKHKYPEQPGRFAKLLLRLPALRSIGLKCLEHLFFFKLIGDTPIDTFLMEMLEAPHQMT
Chain of Norway rat Vesicular Monoamine Transporter (VMAT2), neurotransmitter transporter, Slc18a2 (gene 25549) (Q01827 whole entry, looked up): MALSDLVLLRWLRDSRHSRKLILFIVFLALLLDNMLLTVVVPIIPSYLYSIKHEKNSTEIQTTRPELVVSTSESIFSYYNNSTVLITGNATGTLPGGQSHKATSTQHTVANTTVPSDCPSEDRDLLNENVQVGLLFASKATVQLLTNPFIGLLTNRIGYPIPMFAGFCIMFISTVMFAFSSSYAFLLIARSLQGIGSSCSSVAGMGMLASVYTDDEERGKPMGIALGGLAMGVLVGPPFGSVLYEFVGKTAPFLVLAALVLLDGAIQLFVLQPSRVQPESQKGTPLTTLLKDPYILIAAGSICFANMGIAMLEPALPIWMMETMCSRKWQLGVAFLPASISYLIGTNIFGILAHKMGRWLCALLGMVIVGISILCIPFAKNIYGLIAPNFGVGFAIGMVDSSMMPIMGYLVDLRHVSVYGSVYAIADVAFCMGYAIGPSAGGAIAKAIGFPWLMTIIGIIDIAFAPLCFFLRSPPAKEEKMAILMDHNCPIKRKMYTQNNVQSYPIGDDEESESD
Chain of Peroxisome proliferator-activated receptor gamma (Homo sapiens) (P37231 whole entry, looked up): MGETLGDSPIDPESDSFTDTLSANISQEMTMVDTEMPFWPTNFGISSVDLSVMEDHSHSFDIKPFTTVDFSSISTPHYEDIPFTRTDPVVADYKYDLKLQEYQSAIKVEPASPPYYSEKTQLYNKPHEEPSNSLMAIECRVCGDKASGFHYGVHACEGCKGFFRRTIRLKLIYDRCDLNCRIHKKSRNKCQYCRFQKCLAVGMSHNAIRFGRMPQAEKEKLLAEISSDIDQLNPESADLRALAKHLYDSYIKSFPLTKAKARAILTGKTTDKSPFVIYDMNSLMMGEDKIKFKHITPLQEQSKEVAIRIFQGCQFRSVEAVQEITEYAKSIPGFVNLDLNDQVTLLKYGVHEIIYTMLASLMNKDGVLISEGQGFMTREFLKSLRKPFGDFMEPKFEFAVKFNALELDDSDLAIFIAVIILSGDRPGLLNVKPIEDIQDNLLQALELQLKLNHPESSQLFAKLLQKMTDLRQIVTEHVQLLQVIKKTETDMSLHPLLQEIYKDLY
Chain of Nuclear receptor subfamily 1 group I member 2 (Homo sapiens) (O75469 whole entry, looked up): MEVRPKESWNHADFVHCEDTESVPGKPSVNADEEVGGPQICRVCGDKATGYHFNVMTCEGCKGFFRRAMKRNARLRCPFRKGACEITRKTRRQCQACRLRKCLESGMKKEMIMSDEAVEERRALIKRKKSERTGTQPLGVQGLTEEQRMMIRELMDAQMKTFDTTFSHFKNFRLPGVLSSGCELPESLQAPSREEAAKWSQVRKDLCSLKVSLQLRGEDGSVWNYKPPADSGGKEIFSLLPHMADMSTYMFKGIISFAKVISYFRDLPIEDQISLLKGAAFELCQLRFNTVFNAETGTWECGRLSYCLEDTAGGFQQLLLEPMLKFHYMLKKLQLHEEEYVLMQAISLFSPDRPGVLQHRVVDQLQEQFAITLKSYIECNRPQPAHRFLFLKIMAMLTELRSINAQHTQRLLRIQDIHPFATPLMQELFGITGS
Chain of Bile acid receptor (Homo sapiens) (Q96RI1 whole entry, looked up, the tested form may be a part): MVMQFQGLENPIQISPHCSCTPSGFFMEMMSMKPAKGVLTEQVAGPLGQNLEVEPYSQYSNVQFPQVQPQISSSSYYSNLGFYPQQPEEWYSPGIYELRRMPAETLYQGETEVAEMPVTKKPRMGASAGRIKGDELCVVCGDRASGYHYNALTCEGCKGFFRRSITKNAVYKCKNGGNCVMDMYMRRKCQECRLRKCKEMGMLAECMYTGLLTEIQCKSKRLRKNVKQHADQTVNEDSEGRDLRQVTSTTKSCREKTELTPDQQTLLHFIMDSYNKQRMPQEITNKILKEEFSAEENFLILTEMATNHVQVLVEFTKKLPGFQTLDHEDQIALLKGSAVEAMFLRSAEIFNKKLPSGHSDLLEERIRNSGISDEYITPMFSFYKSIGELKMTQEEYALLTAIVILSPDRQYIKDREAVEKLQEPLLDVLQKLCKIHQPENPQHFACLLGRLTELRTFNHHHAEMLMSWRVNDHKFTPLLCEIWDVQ

In general, AC50 refers to the concentration at which the activity in the assay is half-maximal. Consider `Cc1ccc2nc3sc(=O)sc3nc2c1`, for which the AC50 in experiment [1] was 1.64 µM (active).

Regarding `O=CCCl`, the result in [2], in experiment [3], in [4], in experiment [5] and in [6] was inactive.

As for `COc1nn(C(=O)NS(=O)(=O)c2ccccc2OC(F)(F)F)c(=O)n1C`, in [2], the AC50 is 23.4 µM (active). Further, the result in experiment [3], in [7] and in [6] was inactive.

Turning to `CCOc1cc(C=O)ccc1O`, the outcome in experiment [8] was inactive.

`CCCCCCCCCCCCOS(=O)(=O)O`: the AC50 is 11.6 µM (active) and 12.7 µM (active) in experiment [1]; 38.1 µM (active) and 17.4 µM (active) in experiment [2]. For the same molecule, the molecule was called inactive in experiment [9] and in experiment [6].

Consider `C=CC(Cl)CCl` (stereo not given), for which the AC50 in [2] was 5.06 µM (active). Further, the call in experiment [10], in experiment [3] and in experiment [6] was inactive.

Take `Clc1cccc(Cl)c1Cl`: the outcome in experiment [2] and in experiment [6] was inactive.

Take `Oc1cc(Cl)c(Cl)cc1Cl`: the call in experiment [11], in [9] and in [6] was inactive. Besides, the values for the AC50 in [12], in experiment [3] and in experiment [6] were 10.8 µM (active), 75.1 µM (active) and 78.3 µM (active), respectively.

With `CC(=Cc1ccccc1)[N+](=O)[O-]`, the result in experiment [11], in experiment [13], in [10] and in experiment [3] was inactive. Further, the AC50 in experiment [4] is 16.6 µM (active); in experiment [5], 19.8 µM (active).

Turning to `O=[N+]([O-])c1ccccc1O`, the call in experiment [11] and in experiment [3] was inactive.

For `Oc1ccc(Cc2ccc(O)cc2)cc1`, the AC50 is 10.1 µM (active) in [14], 9.05 µM (active) in experiment [15] and 25 µM (active) in [12].

As for `N#Cc1cccnc1`, the molecule was called inactive in experiment [9], in experiment [3], in experiment [4], in experiment [5], in experiment [7] and in experiment [6].

`Cc1ccc(OP(=O)(Oc2ccc(C)cc2C)Oc2ccc(C)cc2C)c(C)c1`: the AC50 is 17.4 µM (active) in experiment [15] and 1.47 µM (active) in experiment [12].

With `CCCCCCCCCCCCN(C)C`, the AC50 in [16] is 1.51 µM (active). Moreover, the molecule was called inactive in experiment [9], in experiment [12], in [3], in experiment [4], in experiment [5] and in [17]. In [7], the molecule was classed as inactive.

As for `COCCl`, the AC50 in [11] is 4.2 µM (active); in [10], 1.22 µM (active). Also, the outcome in experiment [3], in [17] and in [7] was inactive.

On to `O=C(O)COc1cc(Cl)c(Cl)cc1Cl`, for which the AC50 in experiment [11] was 7.47 µM (active). Besides, the result in [9], in [10], in experiment [3] and in experiment [17] was inactive.

Take `CCCCCCCCCCBr`: in experiment [16], the AC50 is 0.87 µM (active).

`O=[N+]([O-])c1ccc(Nc2ccccc2)cc1`: the AC50 was 4.24 µM (active) in experiment [14], 5.62 µM (active) in experiment [15] and 20.4 µM (active) in experiment [12]. In addition, the outcome in [13] was inactive.

For `CC1CC(=O)O1` (stereo not given), in experiment [9], the result was inactive.
